Screens: PubChem, National Center for Advancing Translational Sciences (NCATS)
Sampled rows, rich in hits. Any-hit rate of the full collection: about 10%.
NS1 function inh = inhibitors of influenza NS1 protein function; Potency, µM (top dose mostly 46.1 µM), inactives show at the highest dose activity, positive = more growth; 0.4% of 270,000 active; AID 2326; calls by dose curve; also: actives are rising curves; nearly all actives have a fitted effect of over 50% in size
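Read-out: OD600 growth recovery of NS1-expressing budding yeast. Cells grown overnight at 30C in -URA glucose medium, washed, resuspended and diluted 1:100 in 2% galactose assay medium, pH 6.0. Same strain lacking NS1 served as positive control.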
Pf growth 96h = P. falciparum growth inhibition at 96 hour, primary screen for plastid delayed-death inhibitors; P. falciparum luciferase reporter growth, 96 h; Potency, µM (doses to about 28.7 µM), for inactives: top-dose activity change, negative = inhibition, actives largely listed as inhibitors; 6.9% of 320,000 active; AID 504834; also: % is scaled to controls: 0 for no effect and ±100 for the full control effect
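P. falciparum expressing integrated firefly luciferase grown in erythrocytes (2% hematocrit, 0.05% parasitemia final) with compounds for 96 hours at 37 C, 5% CO2. Growth inhibition read as loss of luminescence after adding luciferase detection reagent.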
Pf growth 48h = P. falciparum growth inhibition at 48 hours (one generation); P. falciparum luciferase growth in erythrocytes, 48 h; Potency, µM (series often up to 28.7 µM), without a hit: at the top dose activity change, negative = inhibition, actives largely listed as inhibitors; 5.9% of 310,000 active; AID 504832; also: % is scaled to controls: 0 for no effect and ±100 for the full control effect
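Parasite viability was followed by luminescence of a genomically integrated firefly luciferase. Cultures held 0.1% parasitemia at 2% hematocrit (final), incubated under 5% CO2 at 37 C.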
SARS PLpro yeast = SARS-CoV PLP inhibition in yeast; S. cerevisiae expressing SARS-CoV PLpro, growth rescue; AID 485353; Potency, µM (highest dose often 32.9 µM), for the others: top-dose activity, positive = growth rescue, actives largely listed as activators; 0.19% of 330,000 active; calls by dose curve; also: 0% is about no effect; nearly all actives have a fitted effect of over 55% in size
Active calls of the source: *; ? = inconclusive; / = not tested or not shown; [ ] = dose if it differs, or a comment. Unless noted, calls follow the shape of the dose curve; as a rule, active = well fitted inhibition curve with a large enough effect; inconclusive = small, poorly fitted or top-dose-only effect, or another doubt; inactive = no such curve, though single readings can be large or run the other way. Potency is read from the fitted curve at half-maximal effect.

SMILES	NS1 function inh	Pf growth 96h	Pf growth 48h	SARS PLpro yeast
O=C1N(c2ccccc2C(F)(F)F)OC1(Cc1ccccc1)c1ccccc1 (stereo not drawn)	/	?	1.04µM*	-2.3%
COc1ccc(C)cc1S(=O)(=O)NCC(c1ccc2c(c1)OCO2)N1CCN(C)CC1 (stereo not drawn)	/	0.9%	-10.0%	3.9%
O=C(CSC1=NS(=O)(=O)c2ccccc2N1)Nc1nccs1	/	14.3%	?	-0.5%
CCN(CC)c1ccc(-c2nn3c(-c4ccccc4OC)nnc3s2)cc1	-68.5%	11.4%[5.75 µM]	2.62µM*	-17.9%
O=C(COc1ccc(-c2ccccc2)cc1)N/N=C/c1cc(O)ccc1Br	-3.2%	8.28µM*	-7.7%	-30.0%
Nc1nnc(Cc2ccccc2)s1	1.6%	-19.4%	/	-5.0%
Cc1nn(CC(=O)N/N=C/c2cccs2)c(C)c1[N+](=O)[O-]	5.1%	37.5%	7.0%	0.0%
COc1cc(C(=S)N2CCOCC2)cc(OC)c1OS(=O)(=O)c1ccc(NC(C)=O)cc1	-8.9%	13.1µM*	0.1%	1.5%
CC1=C(C)C(=O)C(CCCCC#CCCCC#CCO)=C(C)C1=O	-19.2%	9.28µM*	13.1µM*	6.3%
FC(F)(F)c1cc(C(F)(F)F)c2ccc(N3CCN(c4ccc(Cl)cc4)CC3)nc2n1	7.5%	28.3%	36.4%	2.2%
COc1cccc(CN2CC(C(=O)NCCN3CCOC3=O)CCC2=O)c1 (stereo not drawn)	-2.0%	?	15.4%	0.9%
COc1ccc(-c2nnc(-c3cc4ccccc4oc3=O)o2)cc1	21.6%	11.7µM*	13.0%	19.7%
O=C1C2C3C=CC(C4CC34)C2C(=O)N1/N=C/c1ccc(-c2ccc(F)cc2[N+](=O)[O-])o1 (stereo not drawn)	-1.5%	4.65µM*	/	16.0%
COc1ccccc1NS(=O)(=O)c1cc(C(=O)NCC(c2ccc(F)cc2)N2CCOCC2)ccc1C (stereo not drawn)	/	?	11.7µM*	-1.1%
CCCCc1cc(=O)oc2cc(C)cc(O)c12	-189.9%	?	?	-40.2%
CCn1cnc2c1c(=O)n(CC(=O)Nc1ccc(C(N)=O)cc1)c(=O)n2Cc1ccccc1	-2.0%	13.1µM*	?	6.2%
COc1ccc(CCNC(=O)Cn2cc(C(F)(F)F)cc(Cl)c2=O)cc1OC	1.7%	?	6.57µM*	-1.9%
N#CCC(=O)N1CCn2c1nc1ccccc12	-9.0%	15.3%	-0.8%	-1.1%
COc1ccccc1OCC(O)Cn1c(=N)n(Cc2ccccc2)c2ccccc21 (stereo not drawn)	-4.6%	?	9.28µM*	7.7%
COc1ccc(C2=NS(=O)(=O)N(C)C(C(=O)N3CCCCC3C)=C2)cc1 (stereo not drawn)	1.3%	22.6%	-17.7%	7.2%
CC(C(=O)NCc1ccccc1)n1cc([N+](=O)[O-])cn1 (stereo not drawn)	2.2%	-27.5%	11.8%	-1.6%
CCOc1cccc2sc(N3CCN(C(=O)c4ccc5ncsc5c4)CC3)nc12	/	11.7µM*	?	-3.8%
O=C(Nc1ccon1)c1cc2c(s1)CCCCCC2	-42.0%	/	3.7µM*	-15.0%
O=C(c1ccc(OC2CCN(Cc3ccccc3O)CC2)cc1)N1CCCCC1	-3.8%	-10.9%	?	?
COc1ccc(CN(C)CC(=O)Nc2ccccc2C(F)(F)F)c(OC)c1	3.8%	61.8%	10.3%	-23.4%
SMILES	NS1 function inh	Pf growth 96h	Pf growth 48h	SARS PLpro yeast
O=C1c2ccc3c4c(ccc(c24)C(=O)N1c1ccc(O)cc1)C(=O)N(c1ccc(O)cc1)C3=O	2.1%	4.65µM*	-15.2%	0.0%
O=C(CCCCCCC(=O)NCc1ccccc1)NCc1ccccc1	12.7%	?	-12.0%	11.9%
Cc1ccc(C)c(C(=O)C(C)Sc2nc3nn(-c4ccccc4)c(=O)c-3c3n2CCCCC3)c1 (stereo not drawn)	15.0%	9.28µM*	?	5.9%
C#CCOCCOCCOCCNc1nc(N2CCOCC2)nc(N2CCN(C(=O)[C@H](C)n3cc(CCCN=C(N)N)nn3)CC2)n1	-26.3%	-23.1%	19.2%	7.1%
CC(C)COC(=O)NC1c2ccccc2Oc2ccccc21	1.3%	29.0%	5.1%	-1.6%
COCCCNc1oc(COc2ccc(Cl)cc2Cl)nc1C#N	-71.0%	13.1µM*	/	-2.0%
COC(=O)C(NC(=O)CCc1c(C)nc2c(c(C)nn2-c2ccccc2)c1C)C(C)C (stereo not drawn)	-7.9%	1.5%	6.57µM*	-1.8%
COc1ccccc1NC(=O)C1CCCN(c2ncnc3c2nc2n3CCCCC2)C1 (stereo not drawn)	4.7%	?	?	-1.1%
COC(=O)C1CCN(C(=O)C2CCN(C(=O)[C@H](C)NS(=O)(=O)c3ccc(C)cc3)CC2)CC1	-15.2%	11.7µM*	?	1.1%
CCOCCCNC(=O)C1CCN(S(=O)(=O)c2cc(Br)cc3c2N(C(=O)CC)CC3)CC1	-12.5%	?	?	-0.5%
O=C(CN(C(=O)C1CSC(=O)C1)c1ccc(F)cc1)NCc1ccc2c(c1)OCO2 (stereo not drawn)	5.0%	?	-3.3%	-0.8%
CCc1ccc(NC(=O)c2cc(-c3ccco3)on2)cc1	-3.2%	2.94µM*	277.9%	6.2%
COc1ccc(-c2csc(=Nc3ccccc3)n2CCO)cc1	-16.3%	-0.9%	8.3%	-22.2%
CCOC(=O)c1c(NC(=O)CSc2nnc(-c3c[nH]c4ccccc34)n2CCOC)sc2c1CCCCC2	24.1%	9.28µM*	?	-0.4%
Cc1ccc(/C=N/Nc2cc(C)nc(NCc3ccccc3)n2)cc1	-54.1%	1.04µM*	0.586µM*	-5.0%
NC(=O)c1ccccc1NC(=O)CS(=O)(=O)Cc1ccccc1	3.5%	9.28µM*	23.8%	5.9%
CC(OC(=O)c1ccc([N+](=O)[O-])o1)C(=O)Nc1nc(-c2ccc(F)c(F)c2)cs1 (stereo not drawn)	/	1.9%	46.1%	1.5%
COc1ccc(NC(=O)CN(c2ccccc2F)S(=O)(=O)c2ccc(C)cc2)c(OC)c1	6.1%	0.7%	?	0.3%
COc1ccc(CN2CCC(n3nccc3NC(=O)CCc3ccccc3)CC2)c(C)c1C	-17.4%	?	?	-5.2%
CCCOC(=O)c1ccc(NC(=O)/C=C/c2cccs2)cc1	-45.9%	-4.0%	?	-81.3%
S=C(Nc1cccc(Cl)c1Cl)Nn1cnnc1	-39.5%	2.33µM*	3.8%	-90.9%
COc1ccccc1NS(=O)(=O)c1ccc(/C=C/C(=O)O)cc1	/	2.7%	15.7%	0.5%
O=[N+]([O-])c1ccccc1Oc1ncccc1[N+](=O)[O-]	/	30.2%	1.0%	0.0%
Cc1cccn2c(=O)c3cc(C(=O)NCCN4CCOCC4)c(=N)n(Cc4ccc(F)cc4)c3nc12	6.2%	3.7µM*	?	3.4%
CCOC(=O)Nc1ccc2c(c1)N(C(=O)CN1CCN(C)CC1)c1ccccc1S2	-11.3%	124.1%	9.28µM*	4.2%
Cc1ccn(CC(=O)NC2CC(C)(C)Cc3c2cnn3-c2ccc(F)cc2)n1 (stereo not drawn)	-9.8%	-16.2%	-0.9%	-1.4%
Cc1ccc(-c2cc(C(=O)Nc3cccnc3)c3ccccc3n2)o1	-3.2%	4.65µM*	/	-3.2%
Cc1ccc(-c2c[n+](Cc3ccc(Cl)cc3)c3n2CCC3)cc1	0.2%	0.294µM*	0.928µM*	-1.3%
COc1ccc(NC(C)=O)cc1NC(=O)c1cccc(C(F)(F)F)c1	2.4%	2.6%	10.9%	0.4%
CN(CC(=O)Nc1ccc(F)cc1)C(=O)COC(=O)c1cc(S(=O)(=O)N(C)C)ccc1N1CCCC1	/	8.28µM*	11.7µM*	-1.9%
